Records with an inconclusive call do not appear. Active and inactive are the calls of the source. Unless noted, calls come from the whole dose curve.
Assays:
[1] = qHTS for Inhibitors of the Functional Ribonucleoprotein Complex (vRNP) of Lassa (LASV) Arenavirus: LASV Primary Screen - GLuc reporter signal (AID 1347082; calls by dose curve; tested in HEK293 reporter line; note: nearly all actives have a fitted effect of over 60% in size)
[2] = qHTS for Inhibitors of the Functional Ribonucleoprotein Complex (vRNP) of Lassa (LASV) Arenavirus: Viability assay - alamar blue signal for LASV Primary Screen (AID 1347083; calls by dose curve; tested in HEK293 reporter line; note: nearly all actives have a fitted effect of over 80% in size)
[3] = qHTS for Inhibitors of the Functional Ribonucleoprotein Complex (vRNP) of Lymphocytic Choriomeningitis Arenaviruses (LCMV): Viability assay - alamar blue signal for LCMV Primary Screen (AID 1347085; calls by dose curve; tested in HEK293 reporter line; note: nearly all actives have a fitted effect of over 80% in size)
[4] = target: Nucleoprotein (Lymphocytic choriomeningitis virus (strain Armstrong)) (UniProt P09992); assay: qHTS for Inhibitors of the Functional Ribonucleoprotein Complex (vRNP) of Lymphocytic Choriomeningitis Arenaviruses (LCMV): LCMV Primary Screen - GLuc reporter signal (AID 1347086); note: nearly all actives have a fitted effect of over 70% in size
Chain of Nucleoprotein (Lymphocytic choriomeningitis virus (strain Armstrong)) (P09992 whole entry, looked up): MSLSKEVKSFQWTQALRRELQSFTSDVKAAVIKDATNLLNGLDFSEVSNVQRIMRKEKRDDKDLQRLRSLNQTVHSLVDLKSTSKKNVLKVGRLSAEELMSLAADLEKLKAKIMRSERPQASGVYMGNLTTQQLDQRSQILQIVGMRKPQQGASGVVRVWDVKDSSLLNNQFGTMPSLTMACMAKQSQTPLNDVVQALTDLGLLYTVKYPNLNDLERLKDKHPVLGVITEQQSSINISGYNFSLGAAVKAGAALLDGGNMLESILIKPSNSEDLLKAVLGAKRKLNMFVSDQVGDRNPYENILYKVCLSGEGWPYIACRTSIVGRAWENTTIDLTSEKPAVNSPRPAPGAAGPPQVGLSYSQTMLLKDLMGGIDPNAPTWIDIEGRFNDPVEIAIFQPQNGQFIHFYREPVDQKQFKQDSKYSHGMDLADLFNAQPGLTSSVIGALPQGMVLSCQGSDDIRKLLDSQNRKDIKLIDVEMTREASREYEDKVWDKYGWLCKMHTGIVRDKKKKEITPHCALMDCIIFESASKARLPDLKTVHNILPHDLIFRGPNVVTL
% is set by controls: 0 for no effect and ±100 for the full control effect.
Note: series mostly up to about 57 µM.

CCN(CCCCOC(=O)c1ccc(OC)c(OC)c1)C(C)Cc1ccc(OC)cc1 (stereo not given)
inactive: Potency [1] | Potency [2] | Potency [3] | Potency [4]

CCCCN(CCN(CCCC)C(=O)N1CCOCC1)C(=O)N1CCOCC1
inactive: Potency [1] | Potency [2] | Potency [3] | Potency [4]

CC1=C(C)C(=O)C(CCCCC#CCCCC#CCO)=C(C)C1=O
inactive: Potency [1] | Potency [2] | Potency [3] | Potency [4]

CC1(C)[C@H](C(=O)O)N2C(=O)C[C@H]2S1(=O)=O
inactive: Potency [1] | Potency [2] | Potency [3] | Potency [4]

Nc1c2c(nc3ccccc13)CCCC2
inactive: Potency [1] | Potency [2] | Potency [3] | Potency [4]

N[C@@H](CSSC[C@H](N)C(=O)O)C(=O)O
inactive: activity change, negative = inhibition [1] -0.506% [at 0.757 µM] | activity change, negative = reduced viability [2] 9.51% [at 0.757 µM] | activity change, negative = lower viability [3] 6.72% [at 0.757 µM] | activity change, negative = inhibition [4] 13.5% [at 0.757 µM]

COc1cc(C(=O)OCCCN2CCCN(CCCOC(=O)c3cc(OC)c(OC)c(OC)c3)CC2)cc(OC)c1OC
inactive: Potency [1] | Potency [2] | Potency [3] | Potency [4]

N#Cc1cc(NC(=O)C(=O)O)c(Cl)c(NC(=O)C(=O)O)c1
inactive: Potency [1] | Potency [2] | Potency [3] | Potency [4]

CCOc1ccccc1C(N)=O
inactive: Potency [1] | Potency [2] | Potency [3] | Potency [4]

NCCNC(=O)c1ccc(Cl)cn1
inactive: Potency [1] | Potency [2] | Potency [3] | Potency [4]

CCOc1ccc2nc(S(N)(=O)=O)sc2c1
inactive: Potency [1] | Potency [2] | Potency [3] | Potency [4]

NC(=O)c1ncn([C@@H]2O[C@H](CO)[C@@H](O)[C@H]2O)c1N
inactive: Potency [1] | Potency [2] | Potency [3] | Potency [4]

O=C(O)[C@H](O)[C@@H](O)[C@H](O[C@@H]1O[C@H](CO)[C@H](O)[C@H](O)[C@H]1O)[C@H](O)CO
inactive: Potency [1] | Potency [2] | Potency [3] | Potency [4]

CC1(C)O[C@@H]2C[C@H]3[C@@H]4C[C@H](F)C5=CC(=O)CC[C@]5(C)[C@H]4[C@@H](O)C[C@]3(C)[C@]2(C(=O)CO)O1
inactive: Potency [1] | Potency [2] | Potency [3] | Potency [4]

NC1=NCC2c3ccccc3Cc3ccccc3N12 (stereo not given)
inactive: Potency [1] | Potency [2] | Potency [3] | Potency [4]

Cn1cc(C(=O)[C@@H]2CCc3nc[nH]c3C2)c2ccccc21
inactive: Potency [1] | Potency [2] | Potency [3] | Potency [4]

O=c1[nH]c2cc(C(F)(F)F)c(N3CCOCC3)cc2n(CP(=O)(O)O)c1=O
inactive: Potency [1] | Potency [2] | Potency [3] | Potency [4]

Cc1ccc(Nc2c(F)cccc2Cl)c(CC(=O)O)c1
inactive: Potency [1] | Potency [2] | Potency [3] | Potency [4]

CCC(C(=O)OCCOCCN(CC)CC)c1ccccc1 (stereo not given)
inactive: Potency [1] | Potency [2] | Potency [3] | Potency [4]

CC(=O)Nc1ccc(OCCOCCOc2ccc(NC(C)=O)cc2)cc1
inactive: Potency [1] | Potency [2] | Potency [3] | Potency [4]

C=C1C(=C/C=C2\CCC[C@]3(C)[C@@H]([C@H](C)/C=C/[C@@H](O)C4CC4)CC[C@@H]23)C[C@@H](O)C[C@@H]1O
inactive: Potency [1] | Potency [2] | Potency [3] | Potency [4]

CCOC(=O)Cn1cccc1-c1nc(-c2ccc(OC)cc2)c(-c2ccc(OC)cc2)s1
inactive: Potency [1] | Potency [2] | Potency [3] | Potency [4]

C/C=C/c1ccc(O)c(OC)c1
inactive: Potency [1] | Potency [2] | Potency [3] | Potency [4]

O=S(=O)(c1cccc2cnccc12)N1CCCNCC1
inactive: Potency [1] | Potency [2] | Potency [3] | Potency [4]

Cc1nc(C2CCCCC2)c(-c2ccc(S(N)(=O)=O)c(F)c2)o1
inactive: Potency [1] | Potency [2] | Potency [3] | Potency [4]

CCc1cccc2c(CCO)c[nH]c12
inactive: Potency [1] | Potency [2] | Potency [3] | Potency [4]

COc1ccc(S(=O)(=O)N2c3ccc(Cl)cc3[C@@](O)(c3ccccc3Cl)[C@H]2C(=O)N2CCC[C@@H]2C(N)=O)cc1OC
inactive: Potency [1] | Potency [2] | Potency [3] | Potency [4]

C=Cc1c(C)c2cc3[nH]c(cc4nc(cc5nc(cc1[nH]2)C(C)=C5CCC(=O)O)C(CCC(=O)O)=C4C)c(C)c3C=C
inactive: Potency [1] | Potency [2] | Potency [3] | Potency [4]

C=C1c2cccc(O)c2C(O)=C2C(=O)[C@]3(O)C(O)=C(C(N)=O)C(=O)[C@@H](N(C)C)[C@@H]3[C@@H](O)[C@H]12
inactive: Potency [1] | Potency [2] | Potency [3] | Potency [4]

CCOC(=O)c1cc(=O)c2c(OCC(COc3cccc4oc(C(=O)OCC)cc(=O)c34)OC(=O)[C@@H](N)CCCCN)cccc2o1
inactive: Potency [1] | Potency [2] | Potency [3] | Potency [4]

Reference: PubChem BioAssay (NCATS)
